In all, about 6,200 compounds went through this assay and about 2,900 (47%) were called active. The set was probably picked from earlier hits. The list shows a part of the results. Unmarked numbers belong to inactive results. Cut-off read from the data, not from the text of the source: active = inhibition above about 50%; inactive = the rest.
assay: Mycobacterium tuberculosis growth inhibition, primary screen (AID 1259343); details: inhibition: at 10 µM, hits give high values; outcome: 10 uM

**Q.** For `CCOC(=O)CSc1nnc(CSc2cc(C)nc(N3CCCC3)n2)o1`, which inhibition is on record?
**A.** 93.2% (active)

**Q.** With `Cc1cccc(Nc2nnc(-c3ccncc3)o2)c1` as the compound, how does the inhibition read?
**A.** -7.46%

**Q.** For `Cc1ccc(N2CCN(C(=O)C34CC5CC(CC(C5)C3)C4)CC2)cc1Cl`, which inhibition is on record?
**A.** 10.8%

**Q.** With `Fc1ccc(OCc2nc(CSc3nnnn3C3CC3)cs2)cc1` as the compound, how does the inhibition read?
**A.** 4.6%

**Q.** For `c1ccc(-c2nc(SCC3CCOCO3)oc2-c2ccccc2)cc1` (stereo unspecified), which inhibition is on record?
**A.** -19.9%

**Q.** For `Cc1cc(=O)[nH]c(-n2nc(C3CC3)cc2NC(=O)c2cccs2)n1`, which inhibition is on record?
**A.** 100% (active)

**Q.** For `CC1=Nn2cc(-c3ccccc3)nc2SC1c1ccccc1` (stereo unspecified), which inhibition is on record?
**A.** 20.8%

**Q.** For `C#CCCCCCCCCCCCC(O)CC(O)COC(C)=O` (stereo unspecified), which inhibition is on record?
**A.** 93.3% (active)

**Q.** Which inhibition does the source give for `Cc1cccc(OCCN(C)C(=O)/C=C/c2ccc3c(c2)OCO3)c1` here?
**A.** 34.9%

**Q.** Which inhibition does the source give for `O=S(=O)(c1ccc(F)c(F)c1)N1CCN(c2ccc(O)cc2)CC1` here?
**A.** 56.7% (active)

**Q.** For `COCC(C)Nc1ncnc2c1c(-c1ccccc1)cn2-c1ccc(F)cc1` (stereo unspecified), which inhibition is on record?
**A.** 72.1% (active)

**Q.** With `CCOc1cc(C(=O)Nc2cc(C)nn2-c2nc(C)cc(=O)[nH]2)cc(OCC)c1OCC` as the compound, how does the inhibition read?
**A.** 100% (active)

**Q.** Which inhibition does the source give for `Cc1nc(C)c(CN2CCC(C(=O)Nc3ccc(-n4cccn4)cc3)CC2)nc1C` here?
**A.** 83.6% (active)

**Q.** Which inhibition does the source give for `Cc1ccc(S(=O)(=O)N2CCC(NC(=O)C(C)Oc3ccc(Cl)cc3Cl)CC2)cc1` (stereo unspecified) here?
**A.** 10.4%

**Q.** Which inhibition does the source give for `Cc1ccc(S(=O)(=O)NC(C)c2ccc(Cl)cc2Cl)s1` (stereo unspecified) here?
**A.** 42.2%

**Q.** Which inhibition does the source give for `C=CCNC(=S)NN=C1C=C(C)CC(C)(C)C1` here?
**A.** 103% (active)

**Q.** Which inhibition does the source give for `CCN(CC)c1cc(C)nc(Nc2ccc(NC(=O)c3cccc4ccccc34)cc2)n1` here?
**A.** 93.6% (active)

**Q.** Which inhibition does the source give for `CC(CCc1ccccc1)NC(=O)c1cc(Cl)ccn1` (stereo unspecified) here?
**A.** 43.1%

**Q.** For `CCCc1ccc(C(O)c2ncc(-c3ccccc3)[nH]2)cc1` (stereo unspecified), which inhibition is on record?
**A.** 36.8%

**Q.** For `CC(Cc1ccccc1Cl)NC(=O)c1ccccn1` (stereo unspecified), which inhibition is on record?
**A.** 70.5% (active)

**Q.** For `COC(=O)c1ccc(CN(Cc2cccc(OC)c2OC)C2CC2)o1`, which inhibition is on record?
**A.** 83.8% (active)

**Q.** With `O=C(CCl)Nc1nc(-c2c[nH]c3ccccc23)cs1` as the compound, how does the inhibition read?
**A.** -41.1%

**Q.** With `CC(C)(C)c1cc2nc(C(=O)O)cc(-c3ccc(Cl)cc3)n2n1` as the compound, how does the inhibition read?
**A.** 83.5% (active)

**Q.** For `COc1cc(C=NOCc2cccc3ccccc23)ccc1OC(F)F`, which inhibition is on record?
**A.** 52.4% (active)

**Q.** Which inhibition does the source give for `O=C(CCl)N1CCN(Cc2cccc3ccccc23)CC1` here?
**A.** 71.9% (active)

**Q.** Which inhibition does the source give for `CCC(=O)OC(C#N)C1=C(Cl)C(=O)c2ccccc2C1=O` (stereo unspecified) here?
**A.** 103% (active)

**Q.** For `CCCCCOc1cc(C)ccc1S(=O)(=O)N1CCCC1`, which inhibition is on record?
**A.** 41.6%

**Q.** Which inhibition does the source give for `N#Cc1ccc(-c2ccc(OCC(=O)c3ccc4c(c3)CC(=O)N4)cc2)cc1` here?
**A.** 39.1%

**Q.** With `CN1CCc2c(sc(NC(=O)c3ccco3)c2-c2nc3ccccc3s2)C1` as the compound, how does the inhibition read?
**A.** inactive

**Q.** With `N#CC(O[C@@H]1O[C@H](CO[C@@H]2O[C@H](CO)[C@@H](O)[C@H](O)[C@H]2O)[C@@H](O)[C@H](O)[C@H]1O)c1ccccc1` (stereo partly specified) as the compound, how does the inhibition read?
**A.** -0.91%

**Q.** With `COCC(C)NC(=O)c1ccc(CSc2ccccc2)o1` (stereo unspecified) as the compound, how does the inhibition read?
**A.** -22.4%

**Q.** With `Cc1nn2c(=O)[nH]c(SCc3cccnc3)nc2c1-c1ccccc1` as the compound, how does the inhibition read?
**A.** 33.2%

**Q.** With `CCOC(=O)C1(CCCc2ccccc2)CCN(C(=O)CC2=CCCCC2)CC1` as the compound, how does the inhibition read?
**A.** 16.7%

**Q.** With `COc1ccc(NC(=O)C(C)CS(=O)(=O)c2ccc(Br)cc2)cc1F` (stereo unspecified) as the compound, how does the inhibition read?
**A.** 61.1% (active)

**Q.** For `Nc1ncc(Cc2ccc(Cl)cc2F)s1`, which inhibition is on record?
**A.** 35.3%

**Q.** For `NC1=NC(c2ccc(-c3ccccc3)cc2)n2c(nc3ccccc32)N1` (stereo unspecified), which inhibition is on record?
**A.** 26.9%

**Q.** For `COc1ccc(C2=NOC(c3ccc(C)cc3)C2)cc1` (stereo unspecified), which inhibition is on record?
**A.** 22.2%

**Q.** With `c1ccc(-c2nnc(CSc3nnc(-c4ccccc4)o3)o2)cc1` as the compound, how does the inhibition read?
**A.** 101% (active)

**Q.** With `O=C(Cn1ccc(=O)[nH]c1=O)NNc1ccc(Cl)c(Cl)c1` as the compound, how does the inhibition read?
**A.** 97.2% (active)

**Q.** With `O=C(Nc1ncc(Cl)s1)c1ccc(Cl)cn1` as the compound, how does the inhibition read?
**A.** 81.3% (active)

**Q.** With `c1ccc2[nH]c(CCC3CCCCC3)nc2c1` as the compound, how does the inhibition read?
**A.** -43.3%

**Q.** For `CCc1c(C)nc(-c2cccc(C(F)(F)F)c2)nc1N1CCNCC1`, which inhibition is on record?
**A.** 33.2%

**Q.** Which inhibition does the source give for `Cc1cc(C)cc(NC(=O)CSc2ccc(-c3ccncc3)nn2)c1` here?
**A.** 84.3% (active)

**Q.** For `CN1N=C(c2ccc(F)c(F)c2)CSC1=NCc1ccccc1`, which inhibition is on record?
**A.** 18.9%

**Q.** With `O=C1NC(=O)/C(=C/c2csc(-c3ccccc3)n2)S1` as the compound, how does the inhibition read?
**A.** 59.2% (active)

**Q.** With `Cc1ccc(CN(C)Cc2nc(CC3CC3)no2)o1` as the compound, how does the inhibition read?
**A.** inactive

**Q.** Which inhibition does the source give for `Cc1nc(NC(=O)c2c(C)nn(CC(C)C)c2Cl)sc1C` here?
**A.** 12.5%

**Q.** With `N#Cc1c(Cl)c(Cl)c(Cl)c(C#N)c1Cl` as the compound, how does the inhibition read?
**A.** 102% (active)

**Q.** Which inhibition does the source give for `Cc1cc(=O)[nH]c(-n2nc(C)cc2NC(=O)c2ccco2)n1` here?
**A.** 101% (active)

**Q.** For `O=S(=O)(Nc1ccc(Br)cn1)c1ccc(Cl)cc1`, which inhibition is on record?
**A.** 77.7% (active)

**Q.** With `O=C(c1ccc(-c2ccccc2)cc1)C1CCCN(C(=O)c2ccc3nccnc3c2)C1` (stereo unspecified) as the compound, how does the inhibition read?
**A.** 18.2%

**Q.** Which inhibition does the source give for `Fc1ccccc1-c1nnn(Cc2ccc3c(c2)OCO3)n1` here?
**A.** 48.7%

**Q.** For `CC(C)CNc1nnnc2c1sc1nc(N3CCOCC3)c3c(c12)CCCC3`, which inhibition is on record?
**A.** -4.41%

**Q.** Which inhibition does the source give for `c1ccc(C2=NN(c3ccccc3)CC2)cc1` here?
**A.** -38.3%

**Q.** Which inhibition does the source give for `COCCCn1c(-c2ccc(C)cc2)nc2oc3ccccc3c(=O)c2c1=O` here?
**A.** 9.29%

**Q.** With `NCCc1cccc(OCCCc2ccccc2)c1` as the compound, how does the inhibition read?
**A.** 57.2% (active)

**Q.** For `O=C(NCC1CC1)N1Cc2ccccc2C(c2ccccc2)C1` (stereo unspecified), which inhibition is on record?
**A.** 8.6%

**Q.** Which inhibition does the source give for `COC(=O)CSc1ncnc2c1nnn2Cc1ccc(F)cc1` here?
**A.** -38.1%

**Q.** Which inhibition does the source give for `Cc1occc1C(=O)Nc1cc(Cl)ccc1C(=O)O` here?
**A.** 62.5% (active)

**Q.** Which inhibition does the source give for `O=C(C(Br)=CNc1ccc(Cl)c(Cl)c1)C(F)(F)F` here?
**A.** 87% (active)

**Q.** With `COc1cccc(-c2ccc(NC(=O)C3CCCN(Cc4cccc(O)c4)C3)cc2)c1` (stereo unspecified) as the compound, how does the inhibition read?
**A.** 70.1% (active)

**Q.** For `CCC(=O)O[C@H]1CCC2C3CCc4cc(O)ccc4C3CC[C@@]21C` (stereo partly specified), which inhibition is on record?
**A.** 46.7%

**Q.** Which inhibition does the source give for `FC(F)(F)c1cccc(Oc2ccc3c(C4CC4)noc3n2)c1` here?
**A.** 70.6% (active)

**Q.** With `Cc1ccc(C)c2sc(OC3CCN(S(=O)(=O)c4cccnc4)CC3)nc12` as the compound, how does the inhibition read?
**A.** 31.8%

**Q.** With `COC(=O)c1ccc(N2CCN(Cc3nc(Cc4cccc(F)c4)no3)CC2)cc1` as the compound, how does the inhibition read?
**A.** 59.4% (active)

**Q.** Which inhibition does the source give for `COc1ccc(NC(=O)N(Cc2ccco2)C(C)c2nc3ccccc3c(=O)n2-c2ccccc2)cc1` (stereo unspecified) here?
**A.** -7.33%
